Drawing on the supplement of paper PMC9262897, “Low-cost anti-mycobacterial drug discovery using engineered E. coli” (Nature Communications, 2022), this text covers growth for 39 compounds.

Structures are written as SMILES. Where a name gives a salt, the structure may show the parent alone. ± gives the standard deviation of the averaged measurements.

For this test, the system named is E. coli TESEC Mtb Alr. Briefly: growth (OD600 after 10 h); higher = more growth (less inhibition). Particulars: arabinose 10000000 nM; compound 0.1 mM; raw OD600 reference: median of DMSO wells 0.146, cell-free background 0.041. How it is done: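 TESEC Mtb Alr E. coli, or the Alr+ wild-type control, in 384-well plates with Prestwick library compounds at 0.1 mM and 1% DMSO, across arabinose induction levels of 1E3 to 1E7 nM. Growth is read as OD600 after 10 h at 37 °C in triplicate biological replicates.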
As for `CC(=O)Oc1cccc2c1C(=O)c1c(OC(C)=O)cc(C(=O)O)cc1C2=O` [Diacerein], the growth worked out at 0.0642 ± 0.005.

`COc1ccc(-c2cc(=S)ss2)cc1` [Anethole-trithione] had a growth of 0.168 ± 0.0049.

As to `O=C(O)Cc1ccccc1Nc1c(Cl)cccc1Cl` [Diclofenac sodium], the growth was determined as 0.131 ± 0.0017.

`CCN1CCC[C@H]1CNC(=O)c1c(O)c(Cl)cc(Cl)c1OC` [Raclopride] returned a growth of 0.172 ± 0.0058.

In turn, `COc1ccc(C[C@@H]2c3cc(OC)c(OC)cc3CC[N@+]2(C)CCC(=O)OCCCCCOC(=O)CC[N@@+]2(C)CCc3cc(OC)c(OC)cc3[C@H]2Cc2ccc(OC)c(OC)c2)cc1OC` [Cisatracurium besylate] yielded a growth of 0.156 ± 0.0018.

`CN(C)CCOC(=O)C(c1ccccc1)C1(O)CCCC1` (centres undefined) [Cyclopentolate hydrochloride] had a growth of 0.133 ± 0.0078.

With `CCCCOc1ccc(C(=O)CCN2CCCCC2)cc1` [Dyclonine hydrochloride], the growth turned out to be 0.144 ± 0.0069.

For the compound `CC[C@H]1OC(=O)[C@H](C)[C@@H](O[C@H]2C[C@@](C)(OC)[C@@H](O)[C@H](C)O2)[C@H](C)[C@@H](O[C@@H]2O[C@H](C)C[C@H](N(C)C)[C@H]2O)[C@](C)(O)C[C@@H](C)/C(=N\OCOCCOC)[C@H](C)[C@@H](O)[C@]1(C)O` [Roxithromycin], the growth is 0.0439 ± 0.002.

The compound `CCOC(=O)O[C@]1(C(=O)OCCl)CC[C@H]2[C@@H]3CCC4=CC(=O)C=C[C@]4(C)[C@H]3[C@@H](O)C[C@@]21C` [Loteprednol etabonate] yielded a growth of 0.179 ± 0.0076.

As to `c1ccc2c(CC3=NCCN3)cccc2c1` [Naphazoline hydrochloride], the growth amounted to 0.147 ± 0.0052.

In turn, `O=C(N/N=C/c1ccc([N+](=O)[O-])o1)c1ccc(O)cc1` [Nifuroxazide] came in with a growth of 0.133 ± 0.0085.

Turning to `COCCOC(=O)C1=C(C)NC(C)=C(C(=O)OC/C=C/c2ccccc2)C1c1cccc([N+](=O)[O-])c1` (centres undefined) [Cilnidipine], the growth amounted to 0.164 ± 0.0066.

In turn, `CCN(CC)CCOC(=O)c1ccc(N)cc1` [Procaine hydrochloride] displayed a growth of 0.146 ± 0.0049.

In turn, `COc1cccc(N(C)C(=S)Oc2ccc3c(c2)CCCC3)n1` [Liranaftate] registered a growth of 0.149 ± 0.0092.

`CC(C)(Sc1cc(C(C)(C)C)c(O)c(C(C)(C)C)c1)Sc1cc(C(C)(C)C)c(O)c(C(C)(C)C)c1` [Probucol]: the growth was determined as 0.173 ± 0.02.

`C[C@@H]1[C@H](O)[C@@H](C)/C=C/C=C/C=C/C=C/C=C/C=C/C=C/[C@H](O[C@@H]2O[C@H](C)[C@@H](O)[C@H](N)[C@@H]2O)C[C@@H]2O[C@](O)(C[C@@H](O)C[C@@H](O)[C@H](O)CC[C@@H](O)C[C@@H](O)CC(=O)O[C@H]1C)C[C@H](O)[C@H]2C(=O)O` [Amphotericin B]: the growth stood at 0.261 ± 0.0027.

Compound `C[C@@H](O)[C@H]1C(=O)N2C(C(=O)O)=C(S[C@@H]3CN[C@H](C(=O)N(C)C)C3)[C@H](C)[C@H]12` [Meropenem] came in with a growth of 0.0962 ± 0.003.

The compound `CC1CCc2cc(F)cc3c(=O)c(C(=O)O)cn1c23` (centres undefined) [Flumequine] displayed a growth of 0.04987 ± 0.00029.

The compound `O=C1CC2(CCCC2)CC(=O)N1CCCCN1CCN(c2ncccn2)CC1` [Buspirone hydrochloride] returned a growth of 0.134 ± 0.0058.

In turn, `CC[C@]12CCCN3CCc4c(n(c5ccccc45)[C@@](O)(C(=O)OC)C1)[C@@H]32` [Vincamine] registered a growth of 0.138 ± 0.0023.

`N#CC(c1ccc(Cl)cc1)c1c(Cl)cc(-n2ncc(=O)[nH]c2=O)cc1Cl` (centres undefined) [Diclazuril] had a growth of 0.0479 ± 0.0017.

`CCOC(=O)[C@H](CCc1ccccc1)N[C@H]1CCc2ccccc2N(CC(=O)O)C1=O` [Benazepril HCl]: the growth came to 0.1615 ± 0.0012.

As to `C[C@H](CCC(=O)O)[C@H]1CC[C@H]2[C@@H]3[C@H](O)C[C@@H]4C[C@H](O)CC[C@]4(C)[C@H]3CC[C@]12C` [Chenodiol], the growth stood at 0.143 ± 0.0086.

`CC(=O)CC(c1ccccc1)c1c(O)c2ccccc2oc1=O` (centres undefined) [Warfarin]: the growth came out at 0.126 ± 0.0063.

`O=C1CN(/N=C/c2ccc(-c3ccc([N+](=O)[O-])cc3)o2)C(=O)N1` [Dantrolene sodium salt] yielded a growth of 0.131 ± 0.0074.

`Nc1nc2c(ncn2COC(CO)CO)c(=O)[nH]1` [Ganciclovir] came in with a growth of 0.136 ± 0.0066.

Compound `Cc1ccc(C(=O)c2cc(O)c(O)c([N+](=O)[O-])c2)cc1` [Tolcapone] returned a growth of 0.0485 ± 0.00089.

`Fc1ccc([C@@H]2CCNC[C@H]2COc2ccc3c(c2)OCO3)cc1` [Paroxetine Hydrochloride] came in with a growth of 0.0552 ± 0.0014.

`COc1ccc(CN2CCN(C(c3ccc(F)cc3)c3ccc(F)cc3)CC2)c(OC)c1OC` [Lomerizine hydrochloride]: the growth was found to be 0.0717 ± 0.0016.

`C[C@@H]1C[C@H]2[C@@H]3CCC4=CC(=O)C=C[C@]4(C)[C@@]3(Cl)[C@@H](O)C[C@]2(C)[C@@]1(OC(=O)c1ccco1)C(=O)CCl` [Mometasone furoate] returned a growth of 0.152 ± 0.013.

Regarding `Cc1cccc(Nc2ccncc2S(=O)(=O)NC(=O)NC(C)C)c1` [Torsemide], the growth amounted to 0.16 ± 0.0021.

With `COc1nc(C)nc(Cl)c1NC1=NCCN1` [Moxonidine], the growth is 0.133 ± 0.0069.

`NC(=O)c1cccnc1` [Nicotinamide]: the growth amounted to 0.155 ± 0.0058.

With `NCCCC(O)(P(=O)(O)O)P(=O)(O)O` [Alendronate sodium], the growth is 0.162 ± 0.0058.

As for `NNC(=O)c1ccncc1` [Isoniazid], the growth worked out at 0.139 ± 0.0028.

`CC(C)OC(=O)C(C)(C)Oc1ccc(C(=O)c2ccc(Cl)cc2)cc1` [Fenofibrate]: the growth is 0.161 ± 0.0021.

`CCC[C@@H]1C[C@@H](C(=O)N[C@@H]([C@H]2O[C@H](SC)[C@H](O)[C@@H](O)[C@H]2O)[C@@H](C)O)N(C)C1` [Lincomycin hydrochloride] registered a growth of 0.0731 ± 0.00091.

On to `CS(=O)(=O)OCCCCOS(C)(=O)=O` [Busulfan], for which the growth is 0.139 ± 0.0018.

Take `CC[C@H]1OC(=O)C[C@@H](O)[C@H](C)[C@@H](O[C@@H]2O[C@H](C)[C@@H](O[C@H]3C[C@@](C)(O)[C@@H](O)[C@H](C)O3)[C@H](N(C)C)[C@H]2O)[C@@H](CC=O)C[C@@H](C)C(=O)/C=C/C(C)=C/[C@@H]1CO[C@@H]1O[C@H](C)[C@@H](O)[C@@H](OC)[C@H]1OC` [Tylosin]: the growth came to 0.0429 ± 0.0013.
